Assay results from PubChem BioAssay AID720650 (Broad Institute, 2013).
A number with no mark means an inactive call. Activity calls are given as the source filed them. No rule for the calls is given here.

Assay: C difficile toxins, biochemical counterscreen, UDPG substrate absence, confirmatory dose response (AID 720650)

SMILES | AC50
N/C(=N\N=C\c1ccc(O)cc1)c1nonc1N | 5.49 µM (active)
CCN1/C(=C2\OC(=S)N(C)C2=O)C=Cc2ccccc21 | inactive
O=C(NNc1nc2c(F)cccc2s1)C1COc2ccccc2O1 (stereo unspecified) | 0.34 µM (active)
C[C@H](CO)N1C[C@H](C)[C@@H](CN(C)C(=O)Nc2ccc(C(F)(F)F)cc2)Oc2c(NS(=O)(=O)c3ccccc3)cccc2C1=O | > 39 µM
O=c1oc(-c2ccc(Br)cc2)nc2ccccc12 | inactive
CCOc1cc(/C=N\n2nnnc2N)ccc1O | inactive
CCn1c(C)nc2cc(C(=O)N/N=C/c3ccc(OC)c(O)c3)ccc21 | inactive
Cc1cc(C)c(C)c(S(=O)(=O)N2CCCCC2C(=O)O)c1C (stereo unspecified) | > 39 µM
COCCNc1cc(N)c([N+](=O)[O-])cc1[N+](=O)[O-] | inactive
c1ccc(Cc2nnc3n2N=C(c2ccccc2)CS3)cc1 | inactive
C[C@H]1CN([C@@H](C)CO)C(=O)c2c(c3ccccc3n2C)-c2ccccc2CO[C@H]1CN(C)C | inactive
COC1=C/C(=C/c2c(N)n3nc(CC(=O)N4CCOCC4)sc3nc2=O)C=CC1=O | inactive
CCOC(=O)Nc1ccc(OC(=O)Oc2ccc(NC(=O)OCC)cc2)cc1 | > 39 µM
CSc1nc(Cl)cc(Nc2ccc(O)cc2)n1 | inactive
O=S(=O)(Oc1ccccc1-c1ccccc1)c1ccccc1 | inactive
CCOC(=O)Cn1c(C(F)(F)F)nc2nc(Cl)c(Cl)nc21 | inactive
Cc1nn(CCOc2ccccc2)c(=O)n1-c1ccc(Cl)cc1 | inactive
C[C@@H]1CN([C@@H](C)CO)S(=O)(=O)c2ccc(C#Cc3ccncc3)cc2O[C@H]1CN(C)C(=O)C1CC1 | inactive

SMILES | AC50
CC(C)NC(=O)N1CC[C@@H]2[C@@H](CO)N(C)c3ccc(-c4ccc(F)cc4)cc3[C@@H]21 | 4.11 µM (active)
O=C(N/N=C/c1ccc(O)cc1)NC12CC3CC(CC(C3)C1)C2 | 11.2 µM (active)
CC(=O)C1=CCC(c2ccccc2)N(S(=O)(=O)c2ccc(C)cc2)C1 (stereo unspecified) | inactive
CCCCn1c(N)c(N(CCOC)C(=O)CSc2nnc(-c3ccco3)n2CC)c(=O)[nH]c1=O | inactive
O=C(NNc1nc2c(F)cc(F)cc2s1)C1COc2ccccc2O1 (stereo unspecified) | 0.699 µM (active)
COc1cc2nncc(SC)c2cc1OC | inactive
Cc1ccc(S(=O)(=O)Oc2ccccc2/C=C2\SC(=O)NC2=O)cc1 | inactive
Cc1ccc(S(=O)(=O)N2CC(CO)=CCC2c2ccccc2)cc1 (stereo unspecified) | 8.79 µM (active)
Cc1cccc(CN2CCN(c3ncccn3)CC2)c1 | inactive
COc1ccc(Br)cc1C(=O)Nc1ccc(O)cc1 | 9.64 µM (active)
CCCC(=O)Nc1ccc2c(c1)OC[C@H](C)N(CC1CCCC1)C[C@H](C)[C@@H](OC)CN(C)C2=O | inactive
c1ccc(OCCSc2nnc3sc4ccccc4n23)cc1 | 20.6 µM (active)
Cc1cc(C)nc(SCC(=O)c2ccc(O)c(O)c2)n1 | inactive
COc1cccc(Oc2ccc3nnc(C(F)(F)F)n3n2)c1 | inactive
O=C(O)c1c(C(=O)O)c(-c2ccc(Br)cc2)n2c1CSC2 | inactive
O=S(=O)(c1ccccc1)N1CCN=C1SCc1ccccc1 | > 39 µM
O=C(NCc1ccncc1)[C@@H]1CCCN1C(=O)[C@@H]1CCCN1 | inactive
CC(C)=CCOc1c2occc2cc2ccc(=O)oc12 | > 39 µM
